Assay results reported in PubChem BioAssay (Tox21).
“And” between values parts separate entries of the source, which are not always exact repeats. Equal values may be shown once. Inconclusive results are not listed. A call without a number means that no potency is given here. Some structures have more than one record in an assay (separate samples or runs), and their calls can disagree. The source made the active and inactive calls. Unless noted, calls follow the shape of the dose curve; as a rule, active = well fitted curve in the direction sought with a large enough effect in the repeat runs; inconclusive = weak or mixed curves; inactive = no such curve, though single readings can be large; an effect the other way counts as inactive or inconclusive.

Key:
[1] = molecular target: Peroxisome proliferator-activated receptor delta (Homo sapiens) (UniProt Q03181); assay: qHTS assay to identify small molecule agonists of the peroxisome proliferator-activated receptor delta (PPARd) signaling pathway (AID 743212; calls by dose curve); settings: HEK293H PPARd-UAS-bla, beta-lactamase FRET ratio, 17 h; series mostly up to 62.6 µM
In short: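 Tox21 library screened in GeneBLAzer PPARd UAS-bla HEK293H cells. After compound treatment at 37 C, a FRET-based beta-lactamase substrate was applied for 2 h and fluorescence recorded.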

[2] = qHTS assay to identify small molecule antagonists of the peroxisome proliferator-activated receptor delta (PPARd) signaling pathway - cell viability counter screen (AID 743213); settings: PPARd-bla HEK293H viability, CellTiter-Glo luminescence, 17 h; series mostly up to 62 µM; also: nearly all actives have a fitted effect of over 50% in size; also: potency is read from the fitted curve at half-maximal effect
In short: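 Agonist-stimulated (L165041, 300 nM final) HEK293H PPARd UAS-bla cells are exposed to compounds for 17 h at 37 C, and ATP-based luminescence (CellTiter-Glo) from the same wells reports cytotoxicity.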

[3] = molecular target: Bile acid receptor (Homo sapiens) (UniProt Q96RI1); assay: qHTS assay to identify small molecule antagonists of the farnesoid-X-receptor (FXR) signaling pathway (AID 743217; active = well fitted inhibition curve with a large enough effect in the signal ratio in the repeat runs, not every such curve was filed as active; the % refers to the signal ratio); settings: HEK293T FXR-UAS-bla, beta-lactamase ratio, CDCA-stimulated, 16 h; series mostly up to 62.6 µM
In short: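 Screen of the Tox21 10K library in quantitative HTS format using FXR-UAS-bla HEK 293T reporter cells. Agonist chenodeoxycholic acid, 50 uM final, added with compounds; 16 h incubation at 37 °C; beta-lactamase FRET fluorescence measured.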

[4] = molecular target: Bile acid receptor (Homo sapiens) (UniProt Q96RI1); assay: qHTS assay to identify small molecule agonists of the farnesoid-X-receptor (FXR) signaling pathway (AID 743220; active = well fitted activation curve with a large enough effect in the signal ratio in the repeat runs, not every such curve was filed as active; the % refers to the signal ratio); settings: HEK293T FXR-UAS-bla, beta-lactamase FRET ratio, 16 h; series mostly up to 62.6 µM
In short: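 FXR-UAS-bla HEK 293T cells carrying a UAS-driven beta-lactamase reporter were plated for 5 h at 37C/5% CO2, then exposed to DMSO-dissolved Tox21 10K compounds for 16 h at 37C. A LiveBLAzer B/G FRET substrate was loaded for 2 h at room temperature before fluorescence reading.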

[5] = qHTS assay to identify small molecule antagonists of the farnesoid-X-receptor (FXR) signaling pathway - cell viability counter screen (AID 743221; active = well fitted cell-killing curve with a large enough effect in the repeat runs, not every such curve was filed as active; also: nearly all actives have a fitted effect of over 50% in size; also: potency is read from the fitted curve at half-maximal effect); settings: FXR-bla HEK293T viability, CellTiter-Glo luminescence, 16 h; series mostly up to 62.6 µM
In short: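 Multiplexed counter screen: viability of FXR-bla HEK 293T cells under agonist stimulation by chenodeoxycholic acid (50 uM, final) and test compound for 16 h at 37 C, measured by CellTiter-Glo luminescence in the reporter wells.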

[6] = qHTS assay to identify small molecule agonists of the vitamin D receptor (VDR) signaling pathway - cell viability counter screen (AID 743224); settings: VDR-bla HEK293T viability, CellTiter-Glo luminescence, 16 h; series mostly up to 62.6 µM; also: nearly all actives have a fitted effect of over 50% in size; also: potency is read from the fitted curve at half-maximal effect
In short: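 Compounds were pin-transferred onto VDR-bla cells plated 4 h earlier; following 16 h incubation at 37C, cell viability was quantified by CellTiter-Glo luminescence after 30 min at room temperature.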

[7] = qHTS assay to identify small molecule antagonists of the vitamin D receptor (VDR) signaling pathway - cell viability counter screen (AID 743225); settings: VDR-bla HEK293T viability, CellTiter-Glo luminescence, 16 h; series mostly up to 61 µM; also: nearly all actives have a fitted effect of over 50% in size; also: potency is read from the fitted curve at half-maximal effect
In short: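 HEK293T VDR-bla; cpd + 1a,25-(OH)2D3 3 nM final, 16 h 37C/5% CO2; B/G FRET substrate 2 h RT; then CellTiter-Glo 30 min RT, luminescence.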

[8] = qHTS assay to identify small molecule agonists of the NFkB signaling pathway - cell viability counter screen (AID 1159515; calls by dose curve; also: nearly all actives have a fitted effect of over 55% in size; also: potency is read from the fitted curve at half-maximal effect); settings: NFkB-bla ME-180 viability, CellTiter-Glo luminescence, 5 h; series mostly up to 61 µM
In short: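 Parallel cytotoxicity counter screen in ME-180 cells carrying an NFkB-response-element beta-lactamase reporter, 2,000 cells/well. Compound exposure lasted 5 hr at 37 C, 5% CO2. Cell viability was quantified by CellTiter-Glo luminescence.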

[9] = molecular target: Nuclear receptor ROR-gamma (Homo sapiens) (UniProt P51449); assay: qHTS assay to identify small molecule antagonists of the retinoid-related orphan receptor gamma (ROR-gamma) signaling pathway (AID 1159521; also: nearly all actives have a fitted effect of over 50% in size; also: potency is read from the fitted curve at half-maximal effect); settings: Tet-on RORgamma CHO cells, RORE-luciferase, 16 h; series mostly up to 92.4 µM
In short: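 Cells were plated, rested 4 h at 37 C, exposed to compounds for 2 h, then given 1 uM final doxycycline hyclate to induce RORγ expression. After 16 h, ONE-Glo luminescence from the ROR response element reporter was measured.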

[10] = qHTS assay to identify small molecule agonists of the AP-1 signaling pathway - cell viability counter screen (AID 1159525; calls by dose curve; also: nearly all actives have a fitted effect of over 55% in size; also: potency is read from the fitted curve at half-maximal effect); settings: ME-180 AP-1-bla cells viability, ATP luminescence, 5 h; series mostly up to 76.8 µM
In short: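 Same-well cytotoxicity counter screen of the Tox21 10K library in ME-180 cells. The readout is ATP-dependent luminescence after 5 h compound treatment. Data are normalised to DMSO and tetra n-octyl ammonium bromide controls.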

[11] = qHTS assay to identify small molecule agonists of the AP-1 signaling pathway (AID 1159526; calls by dose curve); settings: ME-180 (cervical carcinoma) AP-1-bla reporter, beta-lactamase FRET ratio, 5 h; series mostly up to 76.8 µM
[12] = qHTS assay to identify small molecule agonists of the endoplasmic reticulum stress response signaling pathway - cell viability counter screen (AID 1159517; calls by dose curve; also: nearly all actives have a fitted effect of over 50% in size; also: potency is read from the fitted curve at half-maximal effect); settings: ESRE-bla HeLa viability, CellTiter-Glo luminescence, 5 h; series mostly up to 61 µM
In short: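 In parallel with the ESRE reporter read, cytotoxicity was scored by CellTiter-Glo luminescence (30 min, room temperature) on HeLa ESRE-bla cells dosed for 5 hr.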

[13] = qHTS assay to identify small molecule agonists of the RXR signaling pathway - cell viability counter screen (AID 1159529); settings: RXR-alpha-bla HEK293T viability, CellTiter-Glo, 16 h; series mostly up to 76.8 µM; also: nearly all actives have a fitted effect of over 50% in size; also: potency is read from the fitted curve at half-maximal effect
In short: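 Steps: seed RXR-alpha-UAS-bla HEK 293T cells in assay medium containing 2% charcoal-stripped FBS; incubate 5 hr; add compounds in DMSO; incubate 16 hr at 37 C; after the bla read, add CellTiter-Glo and read luminescence at 30 min.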

[14] = molecular target: Peroxisome proliferator-activated receptor delta (Homo sapiens) (UniProt Q03181); assay: qHTS assay to identify small molecule antagonists of the peroxisome proliferator-activated receptor delta (PPARd) signaling pathway (AID 743215; active = well fitted inhibition curve with a large enough effect in the signal ratio in the repeat runs, not every such curve was filed as active; the % refers to the signal ratio; also: potency is read from the fitted curve at half-maximal effect); settings: HEK293H PPARd-UAS-bla, beta-lactamase FRET ratio, antagonist, 17 h; series mostly up to 62 µM
In short: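 Plated HEK293H PPARd-bla cells rested 5 h at 37 C and 5% CO2. Compound, then agonist L165041 at 300 nM final, was added; 17 h at 37 C followed. Substrate loading, 2 h room temperature, fluorescence measured.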

[15] = qHTS assay to identify small molecule agonists of the farnesoid-X-receptor (FXR) signaling pathway - cell viability counter screen (AID 743218); settings: FXR-bla HEK293T viability, CellTiter-Glo luminescence, 16 h; series mostly up to 62.6 µM; also: nearly all actives have a fitted effect of over 45% in size; also: potency is read from the fitted curve at half-maximal effect
In short: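 Viability of FXR-bla HEK 293T cells is measured by ATP-based CellTiter-Glo luminescence following 16 h compound treatment at 37 C and a prior 2 h room-temperature beta-lactamase substrate step.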

[16] = qHTS assay to identify small molecule agonists of the endoplasmic reticulum stress response signaling pathway (AID 1159516; active = well fitted activation curve with a large enough effect in the signal ratio in the repeat runs, not every such curve was filed as active; the % refers to the signal ratio); settings: ESRE-bla HeLa, ER stress beta-lactamase reporter, 5 h; series mostly up to 61 µM
In short: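 Using a HeLa line with an ESRE-driven beta-lactamase gene, agonist activity was measured by FRET substrate fluorescence (460 and 530 nm emission) after cells were treated with compounds for 5 hr at 37 C and 5% CO2.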

[17] = qHTS assay to identify small molecule antagonists of the retinoid-related orphan receptor gamma (ROR-gamma) signaling pathway - cell viability counter screen (AID 1159520); settings: Tet-on RORgamma CHO cells viability, ATP luminescence, 16 h; series mostly up to 92.4 µM; also: nearly all actives have a fitted effect of over 50% in size; also: potency is read from the fitted curve at half-maximal effect
In short: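 Tet-on ROR gamma CHO cells were given compounds for 2 hr, then doxycycline hyclate at 1 uM final, and incubated 16 hr at 37 C. Viability was measured as ATP content by CellTiter-Glo luminescence.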

[18] = molecular target: Retinoic acid receptor RXR-alpha (Homo sapiens) (UniProt P19793); assay: qHTS assay to identify small molecule agonists of the RXR signaling pathway (AID 1159527; calls by dose curve; also: nearly all actives have a fitted effect of over 35% in size); settings: HEK293T RXRa-UAS-bla, beta-lactamase ratio, 16 h; series mostly up to 76.8 µM
In short: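 Cells plated at 2,000/well, rested 5 hr at 37 C, pin-dosed with DMSO compound solutions, incubated 16 hr, then loaded with B/G FRET substrate for 2 hr at RT before dual-emission fluorescence reading.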

[19] = molecular target: Vitamin D3 receptor (Homo sapiens) (UniProt P11473); assay: qHTS assay to identify small molecule antagonists of the vitamin D receptor (VDR) signaling pathway (AID 743223; active = well fitted inhibition curve with a large enough effect in the signal ratio in the repeat runs, not every such curve was filed as active; the % refers to the signal ratio; also: potency is read from the fitted curve at half-maximal effect); settings: VDR-UAS-bla HEK293T, beta-lactamase FRET ratio, 16 h; series mostly up to 61 µM
In short: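 Cells carrying a VDR-driven beta-lactamase reporter (VDR-bla) were co-treated with compound and 3 nM final 1alpha,25-dihydroxyvitamin D3 for 16 h at 37C; reporter activity was measured as FRET substrate fluorescence after 2 h at room temperature.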

[20] = molecular target: Vitamin D3 receptor (Homo sapiens) (UniProt P11473); assay: qHTS assay to identify small molecule agonists of the vitamin D receptor (VDR) signaling pathway (AID 743222; calls by dose curve); settings: HEK293T VDR-UAS-bla, beta-lactamase FRET ratio, 16 h; series mostly up to 63.5 µM
In short: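 Fluorescence from cleaved LiveBLAzer B/G FRET substrate served as readout. VDR-bla cells had been treated 16 h at 37C with test compounds in DMSO, following a 4 h settling period, and substrate was loaded for 2 h at RT.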

Vitamin D3 receptor (Homo sapiens), sequence (P11473 whole entry, looked up): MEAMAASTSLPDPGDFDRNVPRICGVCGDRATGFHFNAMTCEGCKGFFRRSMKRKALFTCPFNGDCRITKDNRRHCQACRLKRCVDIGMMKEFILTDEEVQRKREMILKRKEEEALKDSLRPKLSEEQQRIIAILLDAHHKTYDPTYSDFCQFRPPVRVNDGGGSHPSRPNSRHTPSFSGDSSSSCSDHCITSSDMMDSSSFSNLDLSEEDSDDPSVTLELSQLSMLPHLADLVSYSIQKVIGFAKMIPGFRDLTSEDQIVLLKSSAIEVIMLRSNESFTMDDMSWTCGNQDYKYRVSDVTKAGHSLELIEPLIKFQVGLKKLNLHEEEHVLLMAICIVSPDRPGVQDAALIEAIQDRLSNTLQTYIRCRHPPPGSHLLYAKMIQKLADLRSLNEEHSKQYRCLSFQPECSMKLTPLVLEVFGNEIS
Bile acid receptor (Homo sapiens), sequence (Q96RI1 whole entry, looked up): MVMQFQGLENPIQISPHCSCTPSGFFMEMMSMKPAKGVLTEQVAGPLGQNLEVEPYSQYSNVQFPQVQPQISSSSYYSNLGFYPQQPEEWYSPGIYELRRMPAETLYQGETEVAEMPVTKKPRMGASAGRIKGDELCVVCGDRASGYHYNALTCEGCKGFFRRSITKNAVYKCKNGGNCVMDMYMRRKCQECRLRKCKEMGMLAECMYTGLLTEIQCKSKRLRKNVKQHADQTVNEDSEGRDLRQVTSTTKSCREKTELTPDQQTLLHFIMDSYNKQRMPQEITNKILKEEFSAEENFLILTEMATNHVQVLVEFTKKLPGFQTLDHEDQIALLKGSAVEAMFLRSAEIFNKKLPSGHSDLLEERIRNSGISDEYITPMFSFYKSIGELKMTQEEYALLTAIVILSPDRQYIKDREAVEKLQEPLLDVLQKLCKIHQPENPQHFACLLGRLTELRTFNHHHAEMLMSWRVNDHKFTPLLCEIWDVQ
Peroxisome proliferator-activated receptor delta (Homo sapiens), sequence (Q03181 whole entry, looked up): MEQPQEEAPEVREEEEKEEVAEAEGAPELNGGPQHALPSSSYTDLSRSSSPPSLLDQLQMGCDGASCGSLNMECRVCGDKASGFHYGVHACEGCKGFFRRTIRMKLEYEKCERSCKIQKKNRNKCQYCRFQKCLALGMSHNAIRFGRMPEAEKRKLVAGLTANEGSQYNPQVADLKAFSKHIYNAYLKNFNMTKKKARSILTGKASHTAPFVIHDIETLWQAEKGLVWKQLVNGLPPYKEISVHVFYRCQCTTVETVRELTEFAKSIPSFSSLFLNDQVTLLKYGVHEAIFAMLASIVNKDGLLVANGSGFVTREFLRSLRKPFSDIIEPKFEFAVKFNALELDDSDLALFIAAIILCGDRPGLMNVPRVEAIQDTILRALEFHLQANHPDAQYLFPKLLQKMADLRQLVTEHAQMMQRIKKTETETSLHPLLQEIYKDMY
Retinoic acid receptor RXR-alpha (Homo sapiens), sequence (P19793 whole entry, looked up): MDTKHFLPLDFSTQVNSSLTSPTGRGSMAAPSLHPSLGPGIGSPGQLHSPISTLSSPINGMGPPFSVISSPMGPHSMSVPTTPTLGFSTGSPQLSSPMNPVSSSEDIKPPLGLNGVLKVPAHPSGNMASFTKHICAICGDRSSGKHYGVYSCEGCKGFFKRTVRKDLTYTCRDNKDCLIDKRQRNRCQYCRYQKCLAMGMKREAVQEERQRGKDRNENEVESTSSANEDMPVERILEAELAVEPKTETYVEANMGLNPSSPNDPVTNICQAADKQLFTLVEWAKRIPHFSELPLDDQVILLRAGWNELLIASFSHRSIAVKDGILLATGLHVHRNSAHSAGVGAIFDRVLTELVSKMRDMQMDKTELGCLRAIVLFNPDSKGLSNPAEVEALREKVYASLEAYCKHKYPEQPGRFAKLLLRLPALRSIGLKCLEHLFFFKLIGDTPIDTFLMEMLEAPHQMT

Structure (SMILES)	Potency [1]	Potency [2]	Potency [3]	outcome [4]	Potency [5]	Potency [6]	Potency [7]	Potency [8]	Potency [9]	Potency [10]	Potency [11]	Potency [12]	Potency [13]	Potency [14]	Potency [15]	Potency [16]	Potency [17]	outcome [18]	Potency [19]	Potency [20]
CCOC(=O)OC1=C(c2cc(C)ccc2C)C(=O)NC12CCC(OC)CC2 (stereo unspecified)	inactive	inactive	inactive	inactive	inactive	inactive	inactive	inactive	inactive	inactive	inactive									
Oc1ccc2ccc3cccc4ccc1c2c34					inactive			inactive		inactive		inactive	49 µM (active)							
O=S(=O)(c1ccc(Cl)cc1)c1ccc(Cl)cc1					inactive		inactive	inactive		inactive		inactive	inactive							
Clc1ccc(CCC(Cn2ccnc2)Sc2c(Cl)cccc2Cl)cc1 (stereo unspecified)	inactive							23.9 µM (active)					23.9 µM (active)							
Oc1ccc(C2(c3ccc(O)cc3)c3ccccc3-c3ccccc32)cc1		13.8 µM (active)						54.9 µM (active)					38.9 µM (active)	11 µM (active)	54.9 µM (active)					
FC(Cl)(Cl)Cl		inactive	inactive	inactive	inactive	inactive	inactive		inactive	inactive	inactive	inactive	inactive		inactive	inactive	inactive	inactive		
CC(C)OS(C)(=O)=O	inactive	inactive	inactive	inactive	inactive		inactive			inactive	inactive	inactive	inactive	inactive	inactive	inactive	inactive	inactive		
CCCN(CC)CC1COC2(CCC(C(C)(C)C)CC2)O1 (stereo unspecified)	inactive	inactive			inactive	inactive	inactive		inactive	inactive	inactive	inactive	inactive		inactive	inactive	inactive	inactive	inactive	
O=c1[nH]c2ccccc2n1CCCN1CCC(n2c(=O)[nH]c3cc(Cl)ccc32)CC1					inactive	inactive	inactive			inactive		inactive	16.9 µM (active)			inactive	inactive			
C1CCC2CCCCC2C1 (stereo unspecified)	inactive	inactive	inactive	inactive	inactive		inactive		inactive		inactive	inactive	inactive	inactive	inactive	inactive	inactive	inactive		inactive
ClCc1ccc(Cl)cc1Cl	inactive	inactive			inactive	inactive	inactive	inactive		inactive	inactive		inactive	inactive	inactive			inactive		inactive
CC(C)CC(C)(c1ccc(O)cc1)c1ccc(O)cc1				inactive	55.1 µM (active) and inactive	49 µM (active)		49.1 µM (active)		43.8 µM (active)			55.1 µM (active) and 49 µM (active)						54.9 µM (active)	
S=C(SSC(=S)N1CCCCC1)N1CCCCC1		0.168 µM (active)			211 nM (active)				150 nM (active)			inactive	0.12 µM (active)			inactive	188 nM (active)			
O=c1[nH]c2ccccc2n1C1CCN(CCCC(c2ccc(F)cc2)c2ccc(F)cc2)CC1		21.9 µM (active) and 29.8 µM (active)		inactive		21.9 µM (active)	24.5 µM (active)		19.3 µM (active) and 23.7 µM (active)	19.5 µM (active)		49 µM (active) and 23.9 µM (active)	21.9 µM (active) and 23.9 µM (active)		21.9 µM (active)	inactive	24.3 µM (active) and 29.8 µM (active)			
CC(C)(C)OO	inactive	inactive			inactive	inactive	inactive		inactive	inactive	inactive	inactive	inactive	inactive	inactive	inactive		inactive		inactive
ClC(Cl)=C(Cl)Cl		inactive	inactive	inactive	inactive	inactive	inactive		inactive		inactive	inactive	inactive			inactive	inactive	inactive		inactive
CC(C)CCCCCOC(=O)c1ccccc1C(=O)OCCCCCC(C)C	inactive	inactive	inactive	inactive	inactive	inactive	inactive		inactive	inactive	inactive	inactive	inactive	inactive	inactive	inactive	inactive			inactive
CCCCCCCCCBr	inactive	inactive			inactive	inactive	inactive		inactive	inactive	inactive	inactive	inactive	inactive	inactive	inactive				inactive
c1ccc2c(c1)OCC(C1=NCCN1)O2 (stereo unspecified)						inactive	inactive		23700 nM (active)		inactive	inactive		23.7 µM (active)		inactive	inactive		16.9 µM (active)	
